Out of some 3,400 compounds screened, about 840 (25%) were called active. Another 11% or so got no clear call; they are omitted. These entries were drawn from the full list. Results with a measured potency or affinity are listed apart. A number with no mark means an inactive call.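 The calls were made as follows: active = fitted half-maximal concentration of signal decrease at or below twice the sample's top tested concentration; inconclusive = flat curve between -70 and -30 percent, or poor fit; inactive = flat within 30 percent, signal rise, or potency above limit.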

The assay can be described thus: T. gondii growth inhibition with IFN-gamma, dose response, cell-based, ME49Luc, HeLa, luciferase, 72 h (AID 1259418). The conditions noted are these: T. gondii ME49Luc in IFN-y HeLa, hits give low values, -100% = high-dose IFN-γ control wells; at 19.5 µM unless noted.
For `Cc1cccc(N2CCN(C(=O)c3ccc(-c4csc(C5CC5)n4)cc3)CC2C)c1` (stereo not given), the max activity is 40.1%.
The result for `CCN1C(=O)CCc2cc(NC(=O)c3ccc(Br)o3)ccc21` reads 15.9% [at 10 µM]; that for `Cc1ccc(-c2coc(-c3ccc(NC(=O)Nc4ccccc4Br)cc3)n2)cc1`, -10.7% [at 10 µM].
The result for `CCc1ccccc1NC(=O)CN1CCC2(CC1)N=C(c1cccc(Cl)c1)C(=O)N2` reads 9.92%.
As for `Cn1c(=O)c(C(=O)NCc2ccccc2Cl)cc2cccnc21`, the max activity was 196%.
As to `CCOc1ccc(-c2nc(CN(c3ccccc3OCC)S(=O)(=O)c3cccs3)c(C)o2)cc1`, the max activity was 6.64%.
The result for `Cc1ccccc1N(Cc1nc(-c2cccc(Cl)c2)oc1C)S(=O)(=O)c1cccs1` reads -9.43% [at 5 µM]; that for `Cc1ccccc1N(Cc1nc(-c2ccc(OC(C)C)cc2)oc1C)S(=O)(=O)c1cccs1`, 4.55%.
The figure for `CCOc1ccc(-c2nc(CN(c3ccccc3C)S(=O)(=O)c3cccs3)c(C)o2)cc1OC` is -13.1% [at 0.16 µM]; for `CCOC(=O)CSC1=Nc2ccccc2C2=NC(CC(=O)NCc3ccco3)C(=O)N12` (stereo not given) it is 21.4% [at 1.35 µM].
On to `COc1ccc(C(=O)Nc2ccc(-c3nc(-c4cc(C)ccc4C)co3)cc2)cc1`, for which the max activity is 9.17%.
Turning to `COc1ccccc1C(=O)N1CCC2(CC1)Nc1ccc(C)c(C)c1-n1cccc12`, the max activity was -7.27% [at 1.35 µM].
As to `CN1CCC(N2CCN(c3ncccc3-c3nnc(-c4ccc(Cl)cc4)o3)CC2)CC1`, the max activity is 4.69%.
As for `Cc1ccc(NC(=O)Nc2ccc(-c3nc(-c4ccccc4)co3)cc2)cc1Cl`, the max activity is 9.34%.
The figure for `CCOc1ccc(NC(=O)COc2nc(C)nc3ccccc23)cc1` is 30.4% [at 10 µM].
Consider `Cc1ccc2c(c1C)-n1cccc1C1(CCN(C(=O)COc3ccc(F)cc3)CC1)N2`, for which the max activity was -9.55% [at 0.16 µM].
Regarding `Cc1ccc(-c2coc(-c3ccc(NC(=O)CC4CCCCC4)cc3)n2)cc1`, the max activity was -15.2%.
For the compound `COc1ccccc1N(Cc1nc(-c2ccccc2)oc1C)S(=O)(=O)c1cccs1`, the max activity was -5.51% [at 0.68 µM].
The figure for `CCOc1ccccc1N(Cc1nc(-c2cccc(Cl)c2)oc1C)S(=O)(=O)c1cccs1` is 6.9%; for `CCOc1ccccc1N(Cc1nc(-c2cccc(C)c2)oc1C)S(=O)(=O)c1cccs1` it is 10.6%.
On to `COc1ccccc1N(Cc1nc(-c2ccc(OC(C)C)cc2)oc1C)S(=O)(=O)c1cccs1`, for which the max activity is -8.76% [at 0.35 µM].
As for `O=C(O)CN1C[C@H]2c3ccccc3C(OCC3CC3)[C@@H]2C1` (stereo not given in full), the max activity was 42.3%.
The result for `CCc1ccc2c(c1)cc(S(=O)(=O)c1ccccc1)c(=O)n2CC(=O)NC1CCCC1` reads 14.3% [at 0.16 µM]; that for `COc1ccc(-c2nc(Nc3ccc(C)c(F)c3)c3ccccc3n2)cc1`, 17.7% [at 2.6 µM]; that for `O=C(Cn1cccc1-c1nc(-c2ccccc2)cs1)N1CCC2(CC1)OCCO2`, -15.4% [at 2.6 µM].
With `COc1ccccc1N(Cc1nc(-c2ccccc2)oc1C)S(=O)(=O)c1ccccc1C`, the max activity was 9.45% [at 5 µM].
In the case of `Cc1csc([C@H]2C[C@H]3CCN(C(=O)c4cnccn4)C[C@@H]3O2)n1`, the max activity is 48.1%.
As to `COc1ccc(-c2nc(C)c(-c3ccc(SCc4ccc(C(F)(F)F)cc4)nn3)s2)cc1`, the max activity is 8.72% [at 2.6 µM].
The figure for `CCCCC(=O)N1CCC2(CC1)Nc1cc(OC)ccc1-n1cccc12` is 14.1% [at 2.6 µM]; for `Cc1ccc(-c2nc(CN3CCN(C(=O)Nc4ccccc4Cl)CC3)c(C)o2)cc1` it is 16.4% [at 2.6 µM]; for `O=C(CC1N=C2c3ccccc3N=C(SCc3ccccc3Cl)N2C1=O)NCc1ccc(F)cc1` (stereo not given) it is -7.22% [at 0.16 µM].
In the case of `O=C(CC1N=C2c3ccccc3N=C(SCc3cccc(Cl)c3)N2C1=O)NCc1ccc2c(c1)OCO2` (stereo not given), the max activity was 19.4% [at 10 µM].
In the case of `O=C(CC1N=C2c3ccccc3N=C(SCc3cccc(Cl)c3)N2C1=O)NCc1ccc(F)cc1` (stereo not given), the max activity is 30.2%.
With `CCOC(=O)CSC1=Nc2ccccc2C2=NC(CC(=O)NCCc3ccccc3)C(=O)N12` (stereo not given), the max activity is 64.6%.
`O=C(CC1N=C2c3ccccc3N=C(SCc3ccc(Cl)cc3)N2C1=O)NCc1ccc(F)cc1` (stereo not given): the max activity was 15%.
Take `O=C(CC1N=C2c3ccccc3N=C(SCc3ccccc3Cl)N2C1=O)NCc1ccccc1` (stereo not given): the max activity was 12.8% [at 2.6 µM].
The result for `COc1ccccc1-c1nc(Cn2nnc(-c3nc(-c4ccc(Cl)cc4)no3)c2C)c(C)o1` reads 9.29%.
The figure for `COc1ccc(C(=O)Nc2ccc(-c3nc(-c4ccc(C)cc4)co3)cc2)cc1OC` is 61.6% [at 10 µM].
In the case of `COC(=O)c1ccc(NC(=O)Nc2ccc(-c3nc(-c4ccc(C)cc4C)co3)cc2)cc1`, the max activity was 12.9% [at 0.68 µM].
With `CN(C)c1cccc(C(=O)N2CSC[C@@H]2C(=O)NCCc2csc(-c3ccccc3)n2)c1`, the max activity is 9.09% [at 0.16 µM].
As for `CCOC(=O)c1ccc(NC(=O)CN2CCC3(CC2)N=C(c2ccccc2)C(=O)N3)cc1`, the max activity was 23.6%.
The result for `COc1ccc(-c2nc(CN(c3ccc(OC)cc3)S(=O)(=O)c3ccccc3C)c(C)o2)cc1` reads 2.45%; that for `Cc1oc(-c2ccccc2)nc1Cn1nnc(-c2nc(-c3ccc(OC(C)C)cc3)no2)c1C`, -7.48% [at 5 µM].
With `CCc1nc(OCC(=O)Nc2ccccc2Br)c2ccccc2n1`, the max activity was 18.5% [at 0.68 µM].
The figure for `O=C(NCCc1csc(-c2ccccc2)n1)[C@H]1CSCN1S(=O)(=O)c1ccccc1F` is 11.9% [at 0.16 µM].
The figure for `O=C(Nc1ccccc1)[C@@H]1[C@@H](CO)[C@@H]2Cn3c(ccc(C4=CCCCC4)c3=O)[C@@H]2N1Cc1cocn1` is 31.9%; for `Cc1cccc(-c2noc(-c3nnn(Cc4nc(-c5cccc(C)c5)oc4C)c3C)n2)c1` it is 17.9%; for `Cc1ccc(-c2coc(-c3ccc(NC(=O)NCCc4ccccc4)cc3)n2)c(C)c1` it is 27.7% [at 0.35 µM].
The figure for `Cc1ccc(NC(=O)CN2CCC3(CC2)N=C(c2cccc(F)c2)C(=O)N3)cc1C` is -21.1%.
With `CCOc1ccc(NC(=O)N2CCN(Cc3nc(-c4ccccc4C)oc3C)CC2)cc1`, the max activity was -9.52%.
As for `Cc1nc(OCC(=O)Nc2ccc(C(C)C)cc2)c2ccccc2n1`, the max activity was 15.7% [at 1.35 µM].
The figure for `CC(C)CCNC(=O)CC1Nc2c3ccccc3nc(=S)n2C1=O` (stereo not given) is 41.3%.
The result for `CCOc1ccccc1NC(=O)CN1CCC2(CC1)N=C(c1cccc(Cl)c1)C(=O)N2` reads 5.75%.
As for `COc1ccccc1-c1nc(Cn2nnc(-c3nc(-c4cccc(F)c4)no3)c2C)c(C)o1`, the max activity is -3.46% [at 1.35 µM].
On to `Cc1ccc(-c2nc(Cn3nnc(-c4nc(-c5cccc(C)c5)no4)c3C)c(C)o2)cc1`, for which the max activity is -13% [at 5 µM].
The figure for `CCCNC(=O)N1CCc2nc(-c3ccc(OC)cc3)sc2C1` is 12.7% [at 10 µM]; for `Cc1ccccc1-c1ccc(C2[C@@H]3CN(C(=O)C4CCOCC4)C[C@H]2N3)cc1` (stereo not given in full) it is 20.5%; for `O=C(NC1CCCCC1)N1C[C@@H]2N[C@H](C1)C2c1ccc(-c2ccc(F)cc2)cc1` (stereo not given in full) it is 23.1% [at 10 µM].
As to `Cc1ccc(NC(=O)COc2nc(C)nc3ccccc23)c(C)c1`, the max activity was 13.8% [at 0.68 µM].
Turning to `COc1ccc(-c2nc(Nc3ccc(F)c(Cl)c3)c3ccccc3n2)cc1`, the max activity was 19.7%.
The result for `CO[C@H]1CCN(c2ccc(C)nn2)[C@H]1Cc1cnn(C)c1` reads -9.84% [at 1.2 µM]; that for `Cc1nc(-c2ccc(F)cc2)sc1-c1ccc(SCc2ccccc2Cl)nn1`, 10% [at 0.16 µM].
As to `Cc1ccc(-c2nc(Cn3nnc(-c4nc(-c5ccccc5Cl)no4)c3C)c(C)o2)cc1`, the max activity was -11.4% [at 2.6 µM].
The result for `CC(CCc1ccccc1)Nc1nc(-c2ccc(Cl)cc2)nc2ccccc12` (stereo not given) reads -14.3% [at 5 µM].
For `COc1ccc(-c2nc(N3CCN(c4cccc(C)c4C)CC3)c3ccccc3n2)cc1`, the max activity is 17%.
As for `Cc1ccc(-c2nc3c(s2)CN(C(=O)NCc2ccccc2)CC3)cc1`, the max activity was -24.6% [at 0.35 µM].
In the case of `CCCNC(=O)N1CCc2nc(-c3ccc(C)cc3)sc2C1`, the max activity is -30.1% [at 0.16 µM].
The result for `O=C(Nc1ccc(-c2nc(-c3ccccc3)co2)cc1)c1ccccc1F` reads -7.4% [at 10 µM]; that for `COCCN1C(=O)CCC12CCC(NC(=O)c1cc(C)on1)CC2` (stereo not given), 12.8%.
Regarding `Cc1cc(C)cc(S(=O)(=O)N2CCC3(CC2)NCCN=C3NC2CCCC2)c1`, the max activity is 8.57% [at 0.35 µM].
The result for `Cc1cc(C)c(S(=O)(=O)N2CCC3(CC2)NCCN=C3NC2CCCC2)cc1C` reads -17.7%; that for `Cc1ccc(S(=O)(=O)N2CCC3(CC2)NCCN=C3NC2CCCC2)cc1C`, 15.2% [at 1.35 µM].
With `CCOc1ccc(-c2ccc(OCCNC(=O)c3sc(-c4ccccc4)nc3C)nn2)cc1`, the max activity is 10.6%.
The result for `O=C(CCn1cnc2cc(-c3noc(Cc4c[nH]c5ccccc45)n3)ccc21)N1CCCC1` reads 27.3%.
The result for `CCCC(=O)Nc1ccc(-c2nc(-c3ccc(C)cc3C)co2)cc1` reads -18.1% [at 1.35 µM].

These data come from PubChem BioAssay AID1259418 (Broad Institute, 2018).
